The target of experiment [1] is T1, Tyrosine-protein kinase receptor TYRO3 (Homo sapiens) (UniProt Q06418).
T1 sequence (whole entry): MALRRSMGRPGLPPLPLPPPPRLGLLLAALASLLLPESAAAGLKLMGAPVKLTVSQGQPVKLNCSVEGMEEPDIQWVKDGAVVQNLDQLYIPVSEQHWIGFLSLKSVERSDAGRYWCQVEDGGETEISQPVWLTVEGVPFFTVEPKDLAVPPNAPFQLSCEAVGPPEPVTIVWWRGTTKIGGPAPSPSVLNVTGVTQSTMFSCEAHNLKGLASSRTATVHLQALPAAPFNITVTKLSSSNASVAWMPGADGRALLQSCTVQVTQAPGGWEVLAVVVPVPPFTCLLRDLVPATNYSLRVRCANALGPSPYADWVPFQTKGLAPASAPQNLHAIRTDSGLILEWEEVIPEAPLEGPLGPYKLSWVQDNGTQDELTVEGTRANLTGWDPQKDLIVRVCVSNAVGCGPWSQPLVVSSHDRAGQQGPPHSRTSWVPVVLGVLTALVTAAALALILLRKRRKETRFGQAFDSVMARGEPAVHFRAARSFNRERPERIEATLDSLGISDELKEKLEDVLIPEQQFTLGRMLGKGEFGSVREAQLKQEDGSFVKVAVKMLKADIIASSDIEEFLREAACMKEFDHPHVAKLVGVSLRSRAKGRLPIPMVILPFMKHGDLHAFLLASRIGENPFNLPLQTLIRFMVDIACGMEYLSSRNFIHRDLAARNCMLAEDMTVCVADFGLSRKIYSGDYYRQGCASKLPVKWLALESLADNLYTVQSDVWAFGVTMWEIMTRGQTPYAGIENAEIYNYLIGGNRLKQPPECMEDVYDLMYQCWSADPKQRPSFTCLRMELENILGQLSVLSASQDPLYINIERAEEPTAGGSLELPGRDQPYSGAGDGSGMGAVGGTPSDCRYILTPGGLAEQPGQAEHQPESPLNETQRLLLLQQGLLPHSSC
The conditions noted are these: at 1 µM.

Experiment [2] addresses Tyrosine-protein kinase Yes (Homo sapiens) (UniProt P07947). The conditions noted are these: at 0.1 µM.
For experiment [3] the target is unchanged. As to conditions: at 1 µM.
Experiment [4] deals with T2, Tyrosine-protein kinase ZAP-70 (Homo sapiens) (UniProt P43403).
T2 sequence (whole entry): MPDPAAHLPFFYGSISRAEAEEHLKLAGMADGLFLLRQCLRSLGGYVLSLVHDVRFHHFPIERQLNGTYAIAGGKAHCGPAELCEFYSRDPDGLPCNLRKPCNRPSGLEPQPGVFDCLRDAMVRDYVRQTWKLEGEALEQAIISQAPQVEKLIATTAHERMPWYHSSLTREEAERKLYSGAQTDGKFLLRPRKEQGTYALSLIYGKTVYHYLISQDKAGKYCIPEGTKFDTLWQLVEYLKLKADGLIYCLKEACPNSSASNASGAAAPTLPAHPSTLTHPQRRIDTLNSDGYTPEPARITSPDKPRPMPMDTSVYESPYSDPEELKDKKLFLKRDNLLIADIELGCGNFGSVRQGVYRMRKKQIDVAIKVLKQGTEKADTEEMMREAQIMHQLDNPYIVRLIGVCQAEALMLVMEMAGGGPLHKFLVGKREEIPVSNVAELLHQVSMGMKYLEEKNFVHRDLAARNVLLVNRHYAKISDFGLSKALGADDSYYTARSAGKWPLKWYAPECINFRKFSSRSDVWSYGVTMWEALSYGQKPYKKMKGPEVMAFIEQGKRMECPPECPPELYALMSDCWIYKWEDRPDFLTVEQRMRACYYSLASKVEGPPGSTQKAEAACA
As to conditions: at 1 µM.

Experiment [5] deals with Serine/threonine-protein kinase B-raf (Homo sapiens) (UniProt P15056). As to conditions: at 0.1 µM.
Chain of Serine/threonine-protein kinase B-raf (Homo sapiens) (P15056 whole entry): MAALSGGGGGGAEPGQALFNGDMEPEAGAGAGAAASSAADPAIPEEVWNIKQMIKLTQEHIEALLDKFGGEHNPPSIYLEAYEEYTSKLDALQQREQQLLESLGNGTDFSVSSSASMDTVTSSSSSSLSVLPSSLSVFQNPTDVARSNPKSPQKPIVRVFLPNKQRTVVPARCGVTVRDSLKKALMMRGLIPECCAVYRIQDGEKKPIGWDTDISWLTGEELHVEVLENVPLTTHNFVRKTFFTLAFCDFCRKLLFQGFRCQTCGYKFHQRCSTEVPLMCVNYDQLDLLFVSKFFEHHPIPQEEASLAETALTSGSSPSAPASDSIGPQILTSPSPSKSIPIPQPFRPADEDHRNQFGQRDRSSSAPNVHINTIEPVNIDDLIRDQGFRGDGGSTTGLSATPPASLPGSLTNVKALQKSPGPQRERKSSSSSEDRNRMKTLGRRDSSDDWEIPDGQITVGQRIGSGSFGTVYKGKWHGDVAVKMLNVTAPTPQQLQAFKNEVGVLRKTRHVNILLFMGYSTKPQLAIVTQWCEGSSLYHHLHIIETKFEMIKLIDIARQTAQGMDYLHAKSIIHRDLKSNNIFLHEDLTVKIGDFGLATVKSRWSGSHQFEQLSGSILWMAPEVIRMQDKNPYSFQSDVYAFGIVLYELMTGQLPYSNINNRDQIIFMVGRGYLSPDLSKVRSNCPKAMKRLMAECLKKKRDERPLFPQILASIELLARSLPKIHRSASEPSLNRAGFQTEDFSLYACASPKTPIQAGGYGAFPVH
Experiment [6] shares this target. As to conditions: at 1 µM.
Experiment [7] relates to Serine/threonine-protein kinase B-raf (Homo sapiens), P15056 [V600E]. The conditions noted are these: at 0.1 µM.
Chain of Serine/threonine-protein kinase B-raf (Homo sapiens), P15056 [V600E] (P15056 whole entry V600E): as the sequence (P15056 whole entry) above, with V600E counted along it
Experiment [8] shares this test system. As to conditions: at 1 µM.
Experiment [9] concerns the target RAF proto-oncogene serine/threonine-protein kinase (Homo sapiens) (UniProt P04049). The conditions noted are these: at 0.1 µM.
The target is the same in experiment [10]. As to conditions: at 1 µM.
Experiment [11] has as its target T3, Interleukin-1 receptor-associated kinase 4 (Homo sapiens) (UniProt Q9NWZ3).
T3 sequence (whole entry): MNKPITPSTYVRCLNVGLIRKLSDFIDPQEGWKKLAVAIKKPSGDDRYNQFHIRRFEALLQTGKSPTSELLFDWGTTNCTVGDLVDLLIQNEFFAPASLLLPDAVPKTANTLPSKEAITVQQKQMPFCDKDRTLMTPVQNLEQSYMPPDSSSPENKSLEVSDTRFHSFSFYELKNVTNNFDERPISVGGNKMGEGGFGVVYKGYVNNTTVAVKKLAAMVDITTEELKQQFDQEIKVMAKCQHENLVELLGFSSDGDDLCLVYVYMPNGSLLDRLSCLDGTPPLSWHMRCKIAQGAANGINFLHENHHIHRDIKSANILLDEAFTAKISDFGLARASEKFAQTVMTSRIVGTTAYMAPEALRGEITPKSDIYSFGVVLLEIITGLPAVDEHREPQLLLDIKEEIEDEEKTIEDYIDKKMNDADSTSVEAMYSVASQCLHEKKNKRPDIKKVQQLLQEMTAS
The conditions noted are these: at 0.1 µM.

Experiment [12] concerns the target T3, Interleukin-1 receptor-associated kinase 4 (Homo sapiens). The conditions noted are these: at 1 µM.
For experiment [13], the target named is Leucine-rich repeat serine/threonine-protein kinase 2 (Homo sapiens) (UniProt Q5S007). The conditions noted are these: at 0.1 µM.
Chain of Leucine-rich repeat serine/threonine-protein kinase 2 (Homo sapiens) (Q5S007 whole entry): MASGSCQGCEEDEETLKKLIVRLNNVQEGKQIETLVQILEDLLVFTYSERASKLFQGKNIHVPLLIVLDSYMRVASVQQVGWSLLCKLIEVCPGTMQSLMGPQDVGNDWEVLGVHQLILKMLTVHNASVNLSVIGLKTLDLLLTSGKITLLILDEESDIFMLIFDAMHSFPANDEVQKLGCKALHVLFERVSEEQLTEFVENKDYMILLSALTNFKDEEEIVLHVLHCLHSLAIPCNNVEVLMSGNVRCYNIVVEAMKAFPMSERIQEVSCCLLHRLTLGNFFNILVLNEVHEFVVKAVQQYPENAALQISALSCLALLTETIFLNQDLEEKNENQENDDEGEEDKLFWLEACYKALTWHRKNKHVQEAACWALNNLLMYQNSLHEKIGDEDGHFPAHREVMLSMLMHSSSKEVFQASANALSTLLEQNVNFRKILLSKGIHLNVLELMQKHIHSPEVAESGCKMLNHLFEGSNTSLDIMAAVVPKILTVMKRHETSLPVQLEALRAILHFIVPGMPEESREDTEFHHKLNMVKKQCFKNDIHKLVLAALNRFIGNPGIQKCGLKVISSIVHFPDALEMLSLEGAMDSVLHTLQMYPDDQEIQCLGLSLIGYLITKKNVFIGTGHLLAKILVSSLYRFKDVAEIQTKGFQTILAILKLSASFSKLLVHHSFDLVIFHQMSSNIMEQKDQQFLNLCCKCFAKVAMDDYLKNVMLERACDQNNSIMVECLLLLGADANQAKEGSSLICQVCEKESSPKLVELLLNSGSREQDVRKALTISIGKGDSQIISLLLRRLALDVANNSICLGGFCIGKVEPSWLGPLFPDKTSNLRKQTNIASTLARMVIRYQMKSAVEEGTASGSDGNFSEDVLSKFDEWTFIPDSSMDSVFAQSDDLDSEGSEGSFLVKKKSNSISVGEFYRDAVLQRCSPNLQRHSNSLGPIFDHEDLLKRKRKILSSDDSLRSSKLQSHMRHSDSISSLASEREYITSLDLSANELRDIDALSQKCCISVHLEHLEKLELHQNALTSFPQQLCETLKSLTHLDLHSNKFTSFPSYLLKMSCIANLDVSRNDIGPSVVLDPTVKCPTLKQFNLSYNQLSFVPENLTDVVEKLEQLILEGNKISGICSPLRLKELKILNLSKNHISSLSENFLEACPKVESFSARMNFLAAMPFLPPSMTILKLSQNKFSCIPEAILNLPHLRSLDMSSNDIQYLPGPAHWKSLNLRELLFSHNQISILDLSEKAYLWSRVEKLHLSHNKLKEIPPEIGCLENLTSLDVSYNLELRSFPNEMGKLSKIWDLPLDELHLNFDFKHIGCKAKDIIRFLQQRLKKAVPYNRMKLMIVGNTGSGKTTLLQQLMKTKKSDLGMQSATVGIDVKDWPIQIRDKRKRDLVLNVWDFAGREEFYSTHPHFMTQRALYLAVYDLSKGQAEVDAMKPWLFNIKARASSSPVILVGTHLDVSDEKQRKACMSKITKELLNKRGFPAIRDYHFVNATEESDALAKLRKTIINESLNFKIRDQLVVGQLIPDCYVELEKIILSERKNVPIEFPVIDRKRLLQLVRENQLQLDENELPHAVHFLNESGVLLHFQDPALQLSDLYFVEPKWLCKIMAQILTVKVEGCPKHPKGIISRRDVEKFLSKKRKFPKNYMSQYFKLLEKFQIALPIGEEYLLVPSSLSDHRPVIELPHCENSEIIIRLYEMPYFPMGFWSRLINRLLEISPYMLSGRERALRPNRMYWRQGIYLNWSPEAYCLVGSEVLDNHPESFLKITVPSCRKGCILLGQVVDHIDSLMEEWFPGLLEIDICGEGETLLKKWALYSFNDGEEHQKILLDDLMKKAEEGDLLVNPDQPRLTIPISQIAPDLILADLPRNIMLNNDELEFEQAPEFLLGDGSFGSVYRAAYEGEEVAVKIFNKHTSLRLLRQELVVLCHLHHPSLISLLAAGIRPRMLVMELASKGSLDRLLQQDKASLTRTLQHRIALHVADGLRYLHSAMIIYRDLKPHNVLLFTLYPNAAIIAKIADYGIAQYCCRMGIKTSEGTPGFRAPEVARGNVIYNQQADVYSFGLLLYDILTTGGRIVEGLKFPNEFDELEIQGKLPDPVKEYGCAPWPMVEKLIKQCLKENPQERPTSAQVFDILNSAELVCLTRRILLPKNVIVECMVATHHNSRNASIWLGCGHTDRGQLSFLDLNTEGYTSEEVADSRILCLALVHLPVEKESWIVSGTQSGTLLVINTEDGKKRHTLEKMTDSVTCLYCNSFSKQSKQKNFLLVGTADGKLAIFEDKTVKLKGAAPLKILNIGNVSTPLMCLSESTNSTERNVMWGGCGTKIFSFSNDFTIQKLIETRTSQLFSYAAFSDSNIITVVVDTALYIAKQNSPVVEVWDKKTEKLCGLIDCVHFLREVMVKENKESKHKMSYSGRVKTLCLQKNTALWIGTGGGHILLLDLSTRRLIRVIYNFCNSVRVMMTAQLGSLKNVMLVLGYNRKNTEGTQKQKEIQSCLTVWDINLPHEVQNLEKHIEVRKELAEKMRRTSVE
The target is the same in experiment [14]. The conditions noted are these: at 1 µM.
The subject of experiment [15] is Leucine-rich repeat serine/threonine-protein kinase 2 (Homo sapiens), Q5S007 [G2019S]. As to conditions: at 0.1 µM.
Experiment [16] shares this test system. As to conditions: at 1 µM.
Experiment [17] deals with T2, Tyrosine-protein kinase ZAP-70 (Homo sapiens). The conditions noted are these: at 0.1 µM.

Chain of Leucine-rich repeat serine/threonine-protein kinase 2 (Homo sapiens), Q5S007 [G2019S] (Q5S007 whole entry G2019S): as the sequence (Q5S007 whole entry) above, with G2019S counted along it
Chain of RAF proto-oncogene serine/threonine-protein kinase (Homo sapiens) (P04049 whole entry): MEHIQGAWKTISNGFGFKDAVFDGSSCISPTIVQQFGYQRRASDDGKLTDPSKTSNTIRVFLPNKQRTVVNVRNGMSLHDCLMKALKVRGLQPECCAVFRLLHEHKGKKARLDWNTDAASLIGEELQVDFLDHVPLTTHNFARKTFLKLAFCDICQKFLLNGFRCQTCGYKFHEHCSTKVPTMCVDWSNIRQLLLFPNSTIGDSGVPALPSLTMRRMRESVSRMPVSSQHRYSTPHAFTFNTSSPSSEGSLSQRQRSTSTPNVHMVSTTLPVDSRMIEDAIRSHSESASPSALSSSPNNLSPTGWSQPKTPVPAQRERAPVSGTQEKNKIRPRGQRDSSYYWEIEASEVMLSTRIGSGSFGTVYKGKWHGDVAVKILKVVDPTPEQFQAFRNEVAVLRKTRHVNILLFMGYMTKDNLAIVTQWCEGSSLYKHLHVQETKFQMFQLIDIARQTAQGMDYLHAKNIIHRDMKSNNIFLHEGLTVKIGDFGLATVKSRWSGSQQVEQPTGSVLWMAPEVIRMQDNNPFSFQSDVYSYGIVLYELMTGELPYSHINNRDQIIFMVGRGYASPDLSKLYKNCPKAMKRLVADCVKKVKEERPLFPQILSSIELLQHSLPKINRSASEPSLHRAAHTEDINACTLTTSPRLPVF
Chain of Tyrosine-protein kinase Yes (Homo sapiens) (P07947 2-543 limits assumed): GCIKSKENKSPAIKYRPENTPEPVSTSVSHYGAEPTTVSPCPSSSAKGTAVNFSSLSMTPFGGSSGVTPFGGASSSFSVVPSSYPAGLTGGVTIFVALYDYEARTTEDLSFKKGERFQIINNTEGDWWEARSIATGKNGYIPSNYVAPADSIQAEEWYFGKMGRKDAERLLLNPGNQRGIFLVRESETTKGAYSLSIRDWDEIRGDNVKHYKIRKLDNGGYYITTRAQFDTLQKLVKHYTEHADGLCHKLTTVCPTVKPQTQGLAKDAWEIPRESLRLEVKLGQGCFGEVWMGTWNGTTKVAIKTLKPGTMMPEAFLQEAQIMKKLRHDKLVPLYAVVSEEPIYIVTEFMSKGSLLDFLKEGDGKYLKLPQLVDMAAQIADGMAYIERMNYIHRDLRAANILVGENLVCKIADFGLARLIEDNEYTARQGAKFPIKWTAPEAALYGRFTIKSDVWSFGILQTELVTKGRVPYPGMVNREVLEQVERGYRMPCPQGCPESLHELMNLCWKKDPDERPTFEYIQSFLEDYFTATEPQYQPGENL

For `COc1cc(C)c(NC(=O)CN(C)C)cc1Nc1nc(Nc2cccc(F)c2C(N)=O)c2cc[nH]c2n1`, the inhibition is 7.81% in experiment [1]; 2.05% in [2]; -2.14% in [3]; 3.93% in experiment [4]; 2.75% in [5]; 6.44% in experiment [6]. Besides, the inhibition in experiment [7] is 3.06%; in experiment [8], 6.56%; in experiment [9], -0.92%; in experiment [10] it was -0.14%; in experiment [11] it was -2.25%; in [12], 2%. Moreover, the inhibition in experiment [13] is 91.2%; in [14] it was 90.2%; in [15] it was 83.5%; in [16], 88.7%.

As for `COc1ccc(COc2ccc(Cc3cnc(N)nc3N)cc2OC)cc1`, the inhibition in experiment [1] is 0.77%; in [2], -0.39%; in experiment [3] it was -3.3%; in experiment [17], 3.08%; in experiment [4] it was 4.05%; in experiment [5], -1.31%. The inhibition was -0.42% in experiment [6]; -1.07% in experiment [7]; 0.7% in experiment [8]; 1.84% in experiment [9]; 1.04% in experiment [11]; 0.89% in experiment [12]. Also, the inhibition in experiment [13] amounted to 4.88%; in [14] it was 5.38%; in experiment [15], 3.29%; in [16], 5.32%.

As for `N#Cc1c(NC(=O)c2cccc3ccccc23)sc2c1CCCC2`, the inhibition in experiment [1] amounted to 2.06%; in experiment [2], 3.08%; in experiment [3] it was 2.43%; in experiment [17] it was 2.19%; in experiment [4], 4.42%; in experiment [5], 4.29%. In addition, the inhibition was 5.63% in experiment [6]; 4.43% in [7]; 5.4% in [8]; -0.45% in experiment [9]; 3.48% in experiment [10]; 2.64% in experiment [11]. Also, the inhibition in experiment [12] came out at 1.05%; in [13] it was 1.35%; in experiment [14], 2.73%; in [15], 1.99%; in [16], 3.65%.

For the compound `COc1cccc(-n2ncc3c(N/N=C/c4cccc(F)c4)ncnc32)c1`, the inhibition was 8.11% in experiment [1]; 6.17% in [2]; 31% in [3]; -0.37% in experiment [17]; -0.02% in [4]; 4.04% in [5]. Also, the inhibition in experiment [6] is 5.91%; in experiment [7], 3.95%; in experiment [8] it was 5.71%; in experiment [9] it was 0.69%; in experiment [10], -6.84%; in experiment [11], 3.28%. Also, the inhibition in [12] was 1.56%; in [13], -3.46%; in experiment [14], -0.49%; in experiment [15], 0.79%; in experiment [16], 2.23%.

On to `CS(=O)(=O)CCNCc1ccc(-c2ccc3ncnc(Nc4ccc(OCc5cccc(F)c5)c(C(F)(F)F)c4)c3c2)o1`, for which the inhibition is 3.6% in experiment [1]; 0.9% in experiment [2]; 5.19% in experiment [3]; -4.38% in experiment [17]; -2.61% in experiment [4]; 6.3% in experiment [5]. Besides, the inhibition is 6.29% in [6]; 7.33% in experiment [7]; 6.22% in experiment [8]; 2.93% in [9]; 12.1% in [10]; 4.38% in [11]. Also, the inhibition in [12] was 1.89%; in [13], 0.82%; in experiment [14], 1.68%; in experiment [15], 3.39%; in experiment [16], 2.93%.

Take `COc1ccc(-c2coc3ncnc(N)c23)cc1`: the inhibition in [1] was 0.37%; in [2], 1.25%; in [3] it was 2.89%; in experiment [17] it was 0.06%; in experiment [4], 4.55%; in experiment [5] it was 4.66%. For the same compound, the inhibition came to 7.42% in [6]; 6.07% in experiment [7]; 6.81% in experiment [8]; 2.99% in experiment [9]; 4.1% in experiment [10]; 0.41% in experiment [11]. In addition, the inhibition in experiment [12] stood at 1.48%; in experiment [13], 3.62%; in experiment [14], 6.4%; in experiment [15], 4.35%; in experiment [16], 7.19%.

With `c1cnn2ncc(-c3ccnc(Nc4ccc5c(c4)OCCO5)n3)c2c1`, the inhibition in experiment [1] was 25%; in [2], 6.25%; in [3], 18.3%; in experiment [17], 0.79%; in [4] it was 9.39%; in experiment [5], 9.37%. The inhibition in [6] was 33.3%; in experiment [7], 8.24%; in [8] it was 31%; in experiment [9], -0.29%; in [11] it was -2.01%; in experiment [12], 7.85%. Also, the inhibition in experiment [13] stood at 12.2%; in experiment [14], 19.8%; in experiment [15] it was 16.6%; in experiment [16] it was 61.4%.

By inhibition is commonly meant the change of the read-out against control, counted positive when it falls.

(Values after ChEMBL document CHEMBL1961873, “Compounds: GSK PKIS; Assays: Nanosyn kinase panel” (2012).)
